# “And” between values parts separate entries of the source, which are not always exact repeats. Equal values may be shown once. This is part of a sample that, as a whole, favours compounds with a hit. Of some 83,000 tested, about 20% had one in any assay.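 Note: values are percent growth. 100 is the growth of untreated cells, values between 100 and 0 indicate rising inhibition; between -100 and 0 indicates cell death.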 The source made the active and inactive calls. Rule for the calls: active = growth percent below 10; inactive = the rest.
# Key:
# Assay in all cases: NCI-60 one-dose screen, 48 h (100 = growth as untreated, 0 = no growth, -100 = all killed)
# [1] = test system: HCT-15 colon
# [2] = test system: HT29 colon
# [3] = test system: SNB-75 CNS
# [4] = test system: SNB-19 CNS
# [5] = test system: PC-3 prostate
# [6] = test system: SK-MEL-5 melanoma
# [7] = test system: UACC-62 melanoma
# [8] = test system: LOX IMVI melanoma
# [9] = test system: SK-MEL-28 melanoma
# [10] = test system: SK-MEL-2 melanoma
# [11] = test system: EKVX NSCLC
# [12] = test system: SN12C renal
# [13] = test system: UO-31 renal
# [14] = test system: TK-10 renal
# [15] = test system: ACHN renal
# [16] = test system: CAKI-1 renal
# [17] = test system: A498 renal
# [18] = test system: U251 CNS
# [19] = test system: CCRF-CEM leukemia; settings: 10 µM unless noted
# [20] = test system: MOLT-4 leukemia; settings: 10 µM unless noted
smiles,measurement,setting,value
CCCCCCCCCCCCCCCc1ccc(Cl)c(O)c1Cl (tested in a mixture with another compound),growth,[1]; 0.25 µM,76.6% (inactive)
same,growth,[1]; 10 µM,109% (inactive)
same,growth,[2]; 0.25 µM,43.1% (inactive)
same,growth,[2]; 10 µM,88% (inactive)
same,growth,[3]; 0.25 µM,36.6% (inactive)
same,growth,[3]; 10 µM,94.2% (inactive)
same,growth,[4]; 0.25 µM,10.8% (inactive)
same,growth,[4]; 10 µM,111% (inactive)
same,growth,[5]; 0.25 µM,59.5% (inactive)
same,growth,[5]; 10 µM,90.4% (inactive)
same,growth,[6]; 10 µM unless noted,87.7% (inactive)
same,growth,[7]; 10 µM unless noted,22.8% [0.25 µM] (inactive)
same,growth,[8]; 0.25 µM,19.4% (inactive)
same,growth,[8]; 10 µM,99.2% (inactive)
same,growth,[9]; 0.25 µM,51.3% (inactive)
same,growth,[9]; 10 µM,109% (inactive)
same,growth,[10]; 0.25 µM,57.4% (inactive)
same,growth,[10]; 10 µM,88.2% (inactive)
same,growth,[11]; 0.25 µM,79.8% (inactive)
same,growth,[11]; 10 µM,106% (inactive)
same,growth,[12]; 0.25 µM,12.5% (inactive)
same,growth,[12]; 10 µM,89.7% (inactive)
same,growth,[13]; 0.25 µM,63.4% (inactive)
same,growth,[13]; 10 µM,93.6% (inactive)
same,growth,[14]; 0.25 µM,68.9% (inactive)
same,growth,[14]; 10 µM,115% (inactive)
same,growth,[15]; 0.25 µM,34% (inactive)
same,growth,[15]; 10 µM,108% (inactive)
same,growth,[16]; 0.25 µM,32% (inactive)
same,growth,[16]; 10 µM,94.8% (inactive)
same,growth,[17]; 0.25 µM,43.5% (inactive)
same,growth,[17]; 10 µM,125% (inactive)
CC1CCCc2sc3nc(NNC(=O)c4cnccn4)n(-c4ccccc4)c(=O)c3c21 (stereo not given),growth,[1]; 10 µM unless noted,26.4% (inactive) and 24.6% (inactive)
same,growth,[2]; 10 µM unless noted,22.4% (inactive) and 26.2% (inactive)
same,growth,[3]; 10 µM unless noted,36.4% (inactive) and 2.93% (active)
same,growth,[4]; 10 µM unless noted,25.8% (inactive) and 21.6% (inactive)
same,growth,[18]; 10 µM unless noted,4.39% (active) and 8.03% (active)
same,growth,[5]; 10 µM unless noted,30% (inactive) and 27.4% (inactive)
same,growth,[6]; 10 µM unless noted,-38.3% (active) and -65.9% (active)
same,growth,[7]; 10 µM unless noted,-33.9% (active) and -8.57% (active)
same,growth,[8]; 10 µM unless noted,0.839% (active) and 2.01% (active)
same,growth,[9]; 10 µM unless noted,11.7% (inactive) and 27.4% (inactive)
same,growth,[10]; 10 µM unless noted,11.3% (inactive) and 25.1% (inactive)
same,growth,[11]; 10 µM unless noted,14.8% (inactive) and 7.14% (active)
same,growth,[12]; 10 µM unless noted,20% (inactive) and 16.7% (inactive)
same,growth,[13]; 10 µM unless noted,8.23% (active) and 5.71% (active)
same,growth,[14]; 10 µM unless noted,30.3% (inactive) and 37.9% (inactive)
same,growth,[15]; 10 µM unless noted,8.58% (active) and 19.9% (inactive)
same,growth,[16]; 10 µM unless noted,5.81% (active) and 0.832% (active)
same,growth,[17]; 10 µM unless noted,27.8% (inactive)
same,growth,[19],3.85% (active) and 0.781% (active)
same,growth,[20],5.36% (active) and 10.6% (inactive)
O=C(N/N=C/c1ccccc1)N/N=C/c1ccccc1,growth,[1]; 10 µM unless noted,104% (inactive) and 103% (inactive)
same,growth,[2]; 10 µM unless noted,109% (inactive) and 105% (inactive)
same,growth,[3]; 10 µM unless noted,103% (inactive) and 88% (inactive)
same,growth,[4]; 10 µM unless noted,105% (inactive) and 106% (inactive)
same,growth,[18]; 10 µM unless noted,114% (inactive) and 97.8% (inactive)
same,growth,[5]; 10 µM unless noted,97.7% (inactive)
same,growth,[6]; 10 µM unless noted,106% (inactive) and 94.5% (inactive)
same,growth,[7]; 10 µM unless noted,101% (inactive)
same,growth,[8]; 10 µM unless noted,117% (inactive) and 103% (inactive)
same,growth,[9]; 10 µM unless noted,121% (inactive) and 113% (inactive)
same,growth,[10]; 10 µM unless noted,123% (inactive) and 119% (inactive)
same,growth,[11]; 10 µM unless noted,104% (inactive) and 101% (inactive)
same,growth,[12]; 10 µM unless noted,103% (inactive) and 114% (inactive)
same,growth,[13]; 10 µM unless noted,92.4% (inactive) and 102% (inactive)
same,growth,[14]; 10 µM unless noted,119% (inactive) and 110% (inactive)
same,growth,[15]; 10 µM unless noted,109% (inactive) and 111% (inactive)
same,growth,[16]; 10 µM unless noted,92.2% (inactive) and 114% (inactive)
same,growth,[17]; 10 µM unless noted,61.3% (inactive)
same,growth,[19],98.6% (inactive) and 102% (inactive)
same,growth,[20],91.8% (inactive) and 113% (inactive)
CN(C)c1ccc(/C=C(\C#N)c2ccccc2)cc1,growth,[1]; 10 µM unless noted,26.3% (inactive) and 29.3% (inactive) and 29.4% (inactive)
same,growth,[2]; 10 µM unless noted,12.4% (inactive) and 6.06% (active) and 3.67% (active)
same,growth,[3]; 10 µM unless noted,4.23% (active) and 15.8% (inactive)
same,growth,[4]; 10 µM unless noted,61.4% (inactive) and 52.5% (inactive) and 35.8% (inactive)
same,growth,[18]; 10 µM unless noted,18.5% (inactive) and 32.3% (inactive) and 23.9% (inactive)
same,growth,[5]; 10 µM unless noted,18.9% (inactive) and 36% (inactive) and 19.5% (inactive)
same,growth,[6]; 10 µM unless noted,31.6% (inactive) and 26.3% (inactive) and 19.4% (inactive)
same,growth,[7]; 10 µM unless noted,32.6% (inactive) and 21.9% (inactive) and 22.2% (inactive)
same,growth,[8]; 10 µM unless noted,51.1% (inactive) and 41.1% (inactive) and 42.4% (inactive)
same,growth,[9]; 10 µM unless noted,97.7% (inactive) and 70.6% (inactive) and 64.5% (inactive)
same,growth,[10]; 10 µM unless noted,-36% (active) and 11.7% (inactive) and 22.8% (inactive)
same,growth,[11]; 10 µM unless noted,53.9% (inactive) and 45.7% (inactive) and 56.9% (inactive)
same,growth,[12]; 10 µM unless noted,66.5% (inactive) and 62.2% (inactive) and 39.1% (inactive)
same,growth,[13]; 10 µM unless noted,29.1% (inactive) and 53.1% (inactive) and 42.5% (inactive)
same,growth,[14]; 10 µM unless noted,57.8% (inactive) and 43.1% (inactive) and 54.9% (inactive)
same,growth,[15]; 10 µM unless noted,50.3% (inactive) and 65.3% (inactive) and 52.2% (inactive)
same,growth,[16]; 10 µM unless noted,41.1% (inactive) and 43.3% (inactive)
same,growth,[17]; 10 µM unless noted,63.6% (inactive) and 29.8% (inactive) and 0.464% (active)
same,growth,[19],-17.2% (active) and 23.6% (inactive) and 6.64% (active)
Cc1cc(N=Nc2ccc(C)c(N=Nc3cc(C)c(N)cc3N)c2)c(N)cc1N,growth,[1]; 10 µM unless noted,95.9% (inactive) and 44.3% (inactive)
same,growth,[2]; 10 µM unless noted,92.8% (inactive) and 40.8% (inactive)
same,growth,[3]; 10 µM unless noted,78% (inactive) and 72.7% (inactive)
same,growth,[4]; 10 µM unless noted,97.7% (inactive) and 91.2% (inactive)
same,growth,[18]; 10 µM unless noted,97% (inactive) and 86.7% (inactive)
same,growth,[5]; 10 µM unless noted,64.6% (inactive)
same,growth,[6]; 10 µM unless noted,100% (inactive) and 78.7% (inactive)
same,growth,[7]; 10 µM unless noted,91.7% (inactive) and 93.9% (inactive)
same,growth,[8]; 10 µM unless noted,90.8% (inactive) and 82.6% (inactive)
same,growth,[9]; 10 µM unless noted,98.9% (inactive) and 88.4% (inactive)
same,growth,[10]; 10 µM unless noted,107% (inactive)
same,growth,[11]; 10 µM unless noted,67.1% (inactive) and 72.3% (inactive)
same,growth,[12]; 10 µM unless noted,95.6% (inactive) and 85.7% (inactive)
same,growth,[13]; 10 µM unless noted,63.9% (inactive) and 51.5% (inactive)
same,growth,[14]; 10 µM unless noted,93.7% (inactive) and 92.3% (inactive)
same,growth,[15]; 10 µM unless noted,84.4% (inactive) and 81.8% (inactive)
same,growth,[16]; 10 µM unless noted,78.2% (inactive) and 78.7% (inactive)
same,growth,[17]; 10 µM unless noted,93.8% (inactive) and 85.9% (inactive)
same,growth,[19],84.5% (inactive) and 61.3% (inactive)
same,growth,[20],64.4% (inactive) and 61.8% (inactive)
Cc1n[nH]c(=O)n(/N=C\c2c[nH]c3ccccc23)c1=O,growth,[1]; 10 µM unless noted,105% (inactive)
same,growth,[2]; 10 µM unless noted,101% (inactive)
same,growth,[3]; 10 µM unless noted,84% (inactive)
same,growth,[4]; 10 µM unless noted,105% (inactive)
same,growth,[18]; 10 µM unless noted,98.8% (inactive)
same,growth,[5]; 10 µM unless noted,97.9% (inactive)
same,growth,[6]; 10 µM unless noted,102% (inactive)
same,growth,[7]; 10 µM unless noted,107% (inactive)
same,growth,[8]; 10 µM unless noted,99.4% (inactive)
same,growth,[9]; 10 µM unless noted,105% (inactive)
same,growth,[10]; 10 µM unless noted,104% (inactive)
same,growth,[11]; 10 µM unless noted,109% (inactive)
same,growth,[12]; 10 µM unless noted,99.8% (inactive)
same,growth,[13]; 10 µM unless noted,60.6% (inactive)
same,growth,[14]; 10 µM unless noted,100% (inactive)
same,growth,[15]; 10 µM unless noted,98.5% (inactive)
same,growth,[16]; 10 µM unless noted,98.4% (inactive)
same,growth,[17]; 10 µM unless noted,103% (inactive)
same,growth,[19],95.9% (inactive)
O=C(O)c1sccc1O,growth,[1]; 10 µM,81% (inactive)
same,growth,[1]; 100 µM,31.5% (inactive)
same,growth,[2]; 10 µM,105% (inactive)
same,growth,[2]; 100 µM,30.2% (inactive)
same,growth,[3]; 10 µM,84.6% (inactive)
same,growth,[3]; 100 µM,28.5% (inactive)
same,growth,[4]; 10 µM,82.1% (inactive)
same,growth,[4]; 100 µM,34.8% (inactive)
same,growth,[18]; 10 µM,76.6% (inactive)
same,growth,[18]; 100 µM,15.9% (inactive)
same,growth,[5]; 10 µM,49.3% (inactive)
same,growth,[5]; 100 µM,23% (inactive)
same,growth,[6]; 10 µM,78.6% (inactive)
same,growth,[6]; 100 µM,7.35% (active)
same,growth,[7]; 10 µM,56.5% (inactive)
same,growth,[7]; 100 µM,0.233% (active)
same,growth,[8]; 10 µM,80.3% (inactive)
same,growth,[8]; 100 µM,2.04% (active)
same,growth,[10]; 10 µM,87.2% (inactive)
same,growth,[10]; 100 µM,8.51% (active)
same,growth,[11]; 10 µM,81.3% (inactive)
same,growth,[11]; 100 µM,33.5% (inactive)
same,growth,[12]; 10 µM,76.3% (inactive)
same,growth,[12]; 100 µM,35.7% (inactive)
same,growth,[13]; 10 µM,48.1% (inactive)
same,growth,[13]; 100 µM,26.7% (inactive)
same,growth,[14]; 10 µM,133% (inactive)
same,growth,[14]; 100 µM,68.8% (inactive)
same,growth,[15]; 10 µM unless noted,70.7% (inactive)
same,growth,[17]; 10 µM,89.1% (inactive)
same,growth,[17]; 100 µM,46.2% (inactive)
CC(=O)C(/C=N/C(N)=O)=C(/C)O,growth,[1]; 10 µM unless noted,104% (inactive)
same,growth,[2]; 10 µM unless noted,101% (inactive)
same,growth,[3]; 10 µM unless noted,93.8% (inactive)
same,growth,[4]; 10 µM unless noted,103% (inactive)
same,growth,[18]; 10 µM unless noted,99.6% (inactive)
same,growth,[5]; 10 µM unless noted,100% (inactive)
same,growth,[6]; 10 µM unless noted,110% (inactive)
same,growth,[7]; 10 µM unless noted,110% (inactive)
same,growth,[8]; 10 µM unless noted,92.9% (inactive)
same,growth,[9]; 10 µM unless noted,115% (inactive)
same,growth,[10]; 10 µM unless noted,119% (inactive)
same,growth,[11]; 10 µM unless noted,108% (inactive)
same,growth,[12]; 10 µM unless noted,105% (inactive)
same,growth,[13]; 10 µM unless noted,91.1% (inactive)
same,growth,[14]; 10 µM unless noted,105% (inactive)
same,growth,[15]; 10 µM unless noted,99.8% (inactive)
same,growth,[16]; 10 µM unless noted,97.9% (inactive)
same,growth,[17]; 10 µM unless noted,92.7% (inactive)
same,growth,[19],97.4% (inactive)

# — PubChem BioAssay (NCI)
